PubChem BioAssay AID1159580 (chemical genetic matrix, 2015)
Screen size: about 5,500 compounds; about 2,000 (36%) were called active. Inconclusive results (about 18%) are left out. Cut-off read from the data, not from the text of the source: active = normalized growth mostly below about 0.91 (no sharp cut-off); inconclusive = no clear call, values can overlap the other calls; inactive = mostly above about 0.92. The list shows a part of the results.

Assay: chemical genetic growth profiling, strain panel (AID 1159580);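 note: tested at 20 µM; growth read once vehicle control cultures reached saturation at 30 °C; 1 = growth at the plate median or of vehicle wells; lower values mean less growth of the strain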
Conditions: S. cerevisiae deletion strains, growth OD

Measured: normalized growth

N/C(=N/OC(=O)c1ccccc1Cl)c1cccc(CS(=O)(=O)c2ccc(Cl)cc2)c1
inactive: locus YAR019C, strain CDC15, stronger effect = lower value 0.993 | locus YBL105C, strain PKC1, stronger effect = lower value 0.975 | locus YBR135W, strain CKS1, stronger effect = lower value 0.981 | locus YBR136W, strain MEC1, stronger effect = lower value 0.986 | locus YBR160W, strain CDC28, stronger effect = lower value 0.981 | locus YDL017W, strain CDC7, stronger effect = lower value 0.984 | locus YDL028C, strain MPS1, stronger effect = lower value 0.991 | locus YDL101C, strain DUN1, stronger effect = lower value 0.982 | locus YDL108W, strain KIN28, stronger effect = lower value 0.986 | locus YDL132W, strain cdc53, stronger effect = lower value 0.984 | locus YDL214C, strain PRR2, stronger effect = lower value 1.04 | locus YDR052C, strain DBF4, stronger effect = lower value 0.981 | locus YDR054C, strain cdc34, stronger effect = lower value 0.984 | locus YDR226W, strain ADK1, stronger effect = lower value 0.981 | locus YDR477W, strain SNF1, stronger effect = lower value 0.997 | locus YER123W, strain YCK3, stronger effect = lower value 0.995 | locus YER133W, strain GLC7, stronger effect = lower value 1 | locus YFL009W, strain cdc4, stronger effect = lower value 0.98 | locus YFL029C, strain CAK1, stronger effect = lower value 0.985 | locus YFR003C, strain YPI1, stronger effect = lower value 0.977 | locus YFR019W, strain FAB1, stronger effect = lower value 1.01 | locus YFR028C, strain CDC14, stronger effect = lower value 0.99 | locus YGR040W, strain KSS1, stronger effect = lower value 1 | locus YGR052W, strain FMP48, stronger effect = lower value 1.02 | locus YGR092W, strain DBF2, stronger effect = lower value 0.974 | locus YHR030C, strain SLT2, stronger effect = lower value 1.12 | locus YHR079C, strain IRE1, stronger effect = lower value 1.09 | locus YHR082C, strain KSP1, stronger effect = lower value 1.13 | locus YHR205W, strain SCH9, stronger effect = lower value 0.984 | locus YIL147C, strain SLN1, stronger effect = lower value 0.988 | locus YJL095W, strain BCK1, stronger effect = lower value 0.973 | locus YJL128C, strain PBS2, stronger effect = lower value 0.985 | locus YJL157C, strain FAR1, stronger effect = lower value 1.01 | locus YJR016C, strain ILV3, stronger effect = lower value 0.999 | locus YJR066W, strain TOR1 (second series), stronger effect = lower value 0.982 | locus YJR066W, strain TOR1, stronger effect = lower value 1.07 | locus YKL048C, strain ELM1, stronger effect = lower value 0.996 | locus YKL067W, strain YNK1, stronger effect = lower value 1.01 | locus YKL101W, strain HSL1, stronger effect = lower value 1.01 | locus YKL193C, strain SDS22, stronger effect = lower value 0.983 | locus YKL203C, strain TOR2, stronger effect = lower value 1.07 | locus YLR113W, strain HOG1, stronger effect = lower value 0.996 | locus YLR133W, strain CKI1, stronger effect = lower value 1.02 | locus YLR403W, strain SFP1, stronger effect = lower value 0.987 | locus YML070W, strain DAK1, stronger effect = lower value 1.02 | locus YMR001C, strain CDC5, stronger effect = lower value 0.986 | locus YMR205C, strain PFK2 (second series), stronger effect = lower value 1 | locus YMR277W, strain FCP1, stronger effect = lower value 0.99 | locus YNL006W, strain LST8, stronger effect = lower value 0.994 | locus YNL020C, strain ARK1, stronger effect = lower value 1.02 | locus YNL161W, strain CBK1, stronger effect = lower value 0.988 | locus YNL183C, strain NPR1, stronger effect = lower value 1.04 | locus YNL207W, strain RIO2, stronger effect = lower value 0.98 | locus YNL222W, strain SSU72, stronger effect = lower value 0.981 | locus YNL307C, strain MCK1 (second series), stronger effect = lower value 0.968 | locus YOL078W, strain AVO1, stronger effect = lower value 0.986 | locus YOL136C, strain PFK27, stronger effect = lower value 1.03 | locus YOR061W, strain CKA2, stronger effect = lower value 1.01 | locus YOR119C, strain RIO1, stronger effect = lower value 1.08 | locus YOR231W, strain MKK1, stronger effect = lower value 1.01 | locus YOR329C, strain SCD5, stronger effect = lower value 0.994 | locus YPL031C, strain PHO85, stronger effect = lower value 1.01 | locus YPL153C, strain RAD53, stronger effect = lower value 0.994 | locus YPL204W, strain HRR25, stronger effect = lower value 1 | locus YPL209C, strain IPL1, stronger effect = lower value 0.981 | locus YPR025C, strain CCL1, stronger effect = lower value 0.988 | locus YPR106W, strain ISR1, stronger effect = lower value 1 | locus YPR111W, strain DBF20, stronger effect = lower value 0.988 | strain NNK1, stronger effect = lower value 0.99 | strain TSCII, stronger effect = lower value 0.988
active: locus YPL256C, strain CLN2, stronger effect = lower value 1.2 [resistant]
